Reference: PubChem BioAssay (NCATS)
Inconclusive results are not listed. Calls of active or inactive are those of the source. Calls come from the whole dose curve; as a rule, active = well fitted cell-killing curve with a large enough effect; inconclusive = small, poorly fitted or top-dose-only effect, or effect the other way; inactive = flat fitted curve, though single readings scatter.

tested on: C33A; test: Primary qHTS to identify gynecologic anti-cancer compounds using libraries of approved drugs and bioactive compounds (AID 1345084); conditions: Gynecologic cancer cell panel viability, ATPlite luminescence, 48 h; series mostly up to 57.5 µM; activity change, negative = cytotoxicity: at the top concentration; note: nearly all actives have a fitted effect of over 55% in size
Outline: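 In this quantitative HTS, cell killing is estimated from loss of ATP-dependent luciferase light. Cells see five compound concentrations over a 48 h exposure.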
% is set by controls: 0 for no effect and ±100 for the full control effect; potency is the fitted concentration of half-maximal effect.

Row | Structure (SMILES) | Potency | activity change, negative = cytotoxicity
1 | CCCC1(CCC)CCC2(CCN(CCCN(CC)CC)C2)CC1 | 6.31 µM (active) | 
2 | Cc1ccc(O)cc1Nc1ccnc(Nc2cccc(C(N)=O)c2)n1 |  | -30.8% (inactive)
3 | Cn1ncc(Cl)c1-c1cc(C(=O)N[C@H](CN)Cc2cccc(F)c2)sc1Cl | 11.2 µM (active) | 
4 | O=C(NCCCN1CCC2(CC1)OCc1ccccc12)[C@H]1CCCN1Cc1ccccc1 |  | 2.19% (inactive)
5 | CC(C)c1cc(-c2ccc(F)c3ccccc23)nc(N)n1 |  | 6.72% (inactive)
6 | CC(C)NCCCn1c(Sc2cc3c(cc2I)OCO3)nc2c(N)ncnc21 | 1.58 µM (active) | 
7 | CC(=O)OC1CC2(C)C(CCC(C)C23Cc2c(O)cc(CO)c(C=O)c2O3)C(C)(C)C1O (configuration not stated) |  | 13.1% [at 25.3 µM] (inactive)
8 | CC(C)Oc1ccc(-c2cnc3c(-c4ccnc5ccccc45)cnn3c2)cc1 |  | 0.832% (inactive)
9 | Cc1[nH]c(/C=C2\C(=O)Nc3cc(-c4ccccc4)ccc32)c(C)c1CCC(=O)O |  | -3.67% (inactive)
10 | CN(C)C(=O)NC1(c2ccccc2)CCN(CCC[C@]2(c3ccc(Cl)c(Cl)c3)CCCN(C(=O)c3ccccc3)C2)CC1 |  | 3.51% (inactive)
11 | CC(=O)N[C@H]1[C@H](O[C@H]2CC[C@@]3(C)C(CC[C@]4(C)C3CC=C3C5CC(C)(C)CC[C@]5(C(=O)O)C(O)C[C@]34C)C2(C)C)O[C@H](CO[C@@H]2O[C@H](C)[C@H](O)[C@H](O)[C@H]2O[C@@H]2OC[C@@H](O)[C@H](O)[C@H]2O)[C@@H](O)[C@@H]1O (some centres not stated) |  | 3.31% [at 11.6 µM] (inactive)
12 | Cc1cc(C)nc(SCC(=O)Nc2ncc(Cc3cccc4ccccc34)s2)n1 |  | -12.3% (inactive)
13 | COc1cccc(CN(C(=O)CC(C)(C)C)[C@H]2C[C@H](C(=O)N3CCNCC3)N(Cc3ccc4c(c3)OCO4)C2)c1 |  | 5.14% (inactive)
14 | Fc1ccc(N2CCN(CCC3OCCc4ccccc43)CC2)cc1 (configuration not stated) |  | 1.38% (inactive)
15 | O=C(NCc1ccccc1)c1ccc2c(=O)n(-c3cccc(C(F)(F)F)c3)c(=S)[nH]c2c1 |  | -1.2% (inactive)
16 | CN[C@@H]1[C@H](O[C@H]2[C@H](O[C@@H]3[C@@H](O)[C@H](O)[C@@H](N=C(N)N)[C@H](O)[C@H]3N=C(N)N)O[C@@H](C)[C@]2(O)CO)O[C@@H](CO)[C@H](O)[C@H]1O |  | 21.3% (inactive)

Row | Structure (SMILES) | Potency | activity change, negative = cytotoxicity
17 | CC1CCC(=O)CC(SCC(O)C(=O)O)CCC(=O)O1 (configuration not stated) |  | -0.648% (inactive)
18 | C=C1CC[C@H]2C(=C)CC[C@H]3C(=C)C(=O)O[C@@H]3[C@@H]12 |  | -5.15% (inactive)
19 | C=C1C(=O)O[C@@H]2C=C(COC(C)=O)CC/C=C(\CO)CC[C@@H]12 |  | -10.5% [at 38.5 µM] (inactive)
20 | COc1ccc(-c2ccccc2)cc1NS(=O)(=O)c1cc(Cl)cc(Cl)c1O |  | -15.9% [at 25.3 µM] (inactive)
21 | CC(=O)OC1C(=O)C2C3OCC4=C3[C@@](C)(CC[C@@H]4O)CC[C@]2(C)[C@H]1C(C)C (some centres not stated) |  | 11.4% [at 38.5 µM] (inactive)
22 | O=c1[nH]c2cccc(N3CCN(Cc4ccc(-c5ccccc5)cc4)CC3)c2o1 |  | -7.52% (inactive)
23 | Cc1nc(Nc2ccc(F)cc2)nc(N2CCc3ccccc3C2C)c1C (configuration not stated) |  | -11.8% (inactive)
24 | C[C@@H](O[C@H]1OCCN(Cc2nn(P(=O)(O)O)c(=O)[nH]2)[C@H]1c1ccc(F)cc1)c1cc(C(F)(F)F)cc(C(F)(F)F)c1 |  | 10.7% [at 25.3 µM] (inactive)
25 | COC(=O)C[C@H]1[C@]2(C)C3=C(C)[C@H](c4ccoc4)C[C@H]3O[C@@H]2[C@H](O)C2[C@](C)(C(=O)OC)C=CC(=O)[C@@]21C (some centres not stated) |  | -13.2% [at 25.3 µM] (inactive)
26 | CC(=O)c1ccc2c(c1)[C@H](NC(=O)c1ccc(F)c(Cl)c1)[C@H](O)C(C)(C)O2 |  | 14.4% (inactive)
27 | CC1OC(OC2C(O)COC(O[C@@H]3[C@@H](O)[C@@H](O)[C@H](OC4C(OC(=O)[C@]56CCC(C)(C)CC5C5=CCC7[C@@]8(C)C[C@H](O)[C@H](OC9OC(CO)C(O)C(O)C9O)[C@@](C)(CO)C8[C@H](O)C[C@@]7(C)[C@]5(C)CC6)OCC(O)C4O)O[C@H]3C)C2O)C(O)C(O)C1O (some centres not stated) |  | -9.28% [at 6.55 µM] (inactive)
28 | CC(=O)O[C@@]12CO[C@@H]1C[C@H](O)[C@@]1(C)C(=O)[C@H](O)C3=C(C)[C@@H](OC(=O)[C@H](O)[C@@H](NC(=O)OC(C)(C)C)c4ccccc4)C[C@@](O)([C@@H](OC(=O)c4ccccc4)C12)C3(C)C (some centres not stated) |  | -15.9% [at 25.3 µM] (inactive)
29 | Cc1c(C(=O)NCc2cccnc2)nn(-c2ccc(Cl)cc2Cl)c1-c1ccc(Cl)cc1 |  | 18.2% (inactive)
30 | C=C1CCC[C@]2(C)CC/C(=C(/CO)C(=O)OC)C[C@@H]12 |  | 1.38% (inactive)
31 | CC/C(C)=C/C(=O)OC1C(OC2(C)CCC3C(C4C(C)CCC42)C3(C)C)OC(C)C(O)C1O (configuration not stated) |  | -1.43% [at 25.3 µM] (inactive)
32 | CC(C)[C@@H](c1ccc(C(F)(F)F)cc1CN(Cc1cc(C(F)(F)F)cc(C(F)(F)F)c1)c1nnn(C)n1)N1CCC(C(=O)O)CC1 |  | 10.7% (inactive)
